Structures are written as SMILES. Active and inactive are the calls of the source. Unless noted, no rule for the calls is given here.

Five compounds from PubChem BioAssay can be followed below.

Test [1] relates to Wnt5a (protein binding on small-molecule microarray). Description: Wnt5a binders on small-molecule microarray, primary screen, biophysical, 635/667 nm fluorescence (AID 1142).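 Also: fluorescence read at 667 nm with signal to noise per printed feature.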 The note with it: 635 nm fluorescence, higher = more signal.
Test [2] in a line: cell viability in Huh7 cells, primary screen, cytotoxicity control for HCV replication inhibitor project, CellTiter-Glo luminescence, basal, 48 h (AID 1143).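 Also: Huh7 hepatoma cells carrying a hepatitis C replication reporter with no stimulus; test concentration not given here.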 The conditions noted are these: Huh7 HCV replicon, higher = more signal, called active from +8 up or from −8 down.
The nature of test [3]: P. aeruginosa biofilm formation inhibitors, primary screen, PAO1 strain, BacTiter-Glo luminescence, LB-PBS (AID 1144). The note with it: 12 h, higher = more signal.
Test [4] is described as follows: CREB reporter modulators without forskolin, primary screen, cell-based, PC12, CRE-LacZ reporter, unstimulated (AID 1145). The conditions noted are these: no forskolin, luminescence, 4.5 h, higher = more signal, called active from +8 up or from −8 down.
Test [5] can be described thus: CREB reporter modulators under forskolin, primary screen, cell-based, PC12, CRE-LacZ reporter, forskolin-stimulated (AID 1146).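 Also: PC12 cells with 6xCRE LacZ reporter stimulated by forskolin 10 µM; beta-galactosidase reporter signal reflecting CREB driven transcription.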 The note with it: luminescence, 4.5 h, higher = more signal, called active from +8 up or from −8 down.
Test [6] has as its target Streptavidin (Streptomyces avidinii) (UniProt P22629). Description: streptavidin binders on small-molecule microarray, primary screen, artefact control for SMM compound annotation, biophysical, 635/667 nm fluorescence (AID 1147).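 Also: signal reflects streptavidin binding to arrayed compounds as a control protein.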 The note with it: streptavidin binding, higher = more signal.
Test [7] is described as follows: small-molecule binders of probe aInhba, primary screen, biochemical, small-molecule microarray, 635/667 nm fluorescence (AID 1148).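 Also: score merges 667nm spot fluorescence with signal-to-noise for antibody binding to printed compounds.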 The note with it: higher = more signal.
The target of test [8] is Torsin-1A (Homo sapiens) (UniProt O14656). Briefly: torsin A binders from cell lysate, primary screen, small-molecule microarray, wild-type, 635/667 nm (AID 1149). The conditions noted are these: COS7 hTOR1A-WT lysate, 635 nm fluorescence, higher = more signal.
Chain of Torsin-1A (Homo sapiens) (O14656 whole entry, looked up): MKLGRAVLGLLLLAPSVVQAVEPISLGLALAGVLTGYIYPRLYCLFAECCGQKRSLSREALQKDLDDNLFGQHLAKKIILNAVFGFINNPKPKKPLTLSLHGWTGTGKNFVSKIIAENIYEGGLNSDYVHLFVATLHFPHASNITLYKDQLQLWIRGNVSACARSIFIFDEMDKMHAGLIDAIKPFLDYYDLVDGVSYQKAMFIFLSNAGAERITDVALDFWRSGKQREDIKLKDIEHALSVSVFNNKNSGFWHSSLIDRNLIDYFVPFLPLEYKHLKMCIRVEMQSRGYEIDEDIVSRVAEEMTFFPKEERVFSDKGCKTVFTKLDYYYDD
Test [9] has the same target. Description: small-molecule binders of mutant TOR1A in lysate, primary screen, cell lysate, small-molecule microarray, COS7 lysate, 635/667 nm fluorescence (AID 1150).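 Also: score pools 667 nm emission and signal to noise measuring lysate protein binding.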 The note with it: COS7 hTOR1A mutant lysate, 635 nm fluorescence, higher = more signal.
The test system of test [10] is Sonic hedgehog protein (Shh). Description: small-molecule binders of Shh protein, primary screen, biochemical, small-molecule microarray, 635/667 nm fluorescence (AID 1151).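 Also: Shh protein binding to compounds spotted on small-molecule microarray slides; score combines spot fluorescence intensity with signal-to-noise across triplicate slides.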 The note with it: small-molecule microarray binding, 635 nm fluorescence; higher = more signal.
Test [11] in a line: E. coli DRC41 culture turbidity changes, primary screen, E. coli filamentation inducer project, strain DRC41, OD650, 48 h (AID 1152).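 Also: E. coli MC1000 strain DRC41 lacking acrAB efflux pump and sulA.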 The note with it: E. coli DRC41 (acrAB sulA), higher = more signal, called active from +8 up or from −8 down.
Test [12] is described as follows: small-molecule binders of probe aLefty1, primary screen, biochemical, small-molecule microarray, 635/667 nm fluorescence (AID 1153).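 Also: score merges spot fluorescence with signal-to-noise ratio from the scanned slide images.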 The conditions noted are these: higher = more signal.
A short description of test [13]: PSAC antagonists in infected red cells, primary screen, cell-based, P. falciparum Indochina, OD700, 1 h (AID 1154). The note with it: P. falciparum Indochina infected RBC osmotic lysis, higher = more signal, called active from +8 up or from −8 down.
A short description of test [14]: PSAC antagonists in infected red cells, primary screen, cell-based, P. falciparum Indochina, OD700, 2 h (AID 1155).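 Also: lysis reports solute entry through the parasite surface anion channel PSAC; channel blockers reduce lysis of infected cells.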 The conditions noted are these: P. falciparum Indochina infected erythrocytes, osmotic lysis OD700; higher = more signal, called active from +8 up or from −8 down.
A short description of test [15]: osmotic lysis modulators in infected erythrocytes, primary screen, PSAC antagonist project, cell-based, P. falciparum Indochina, OD700, 3 h (AID 1156). The conditions noted are these: higher = more signal, called active from +8 up or from −8 down.
The nature of test [16]: PSAC antagonists in infected red cells, primary screen, cell-based, P. falciparum Indochina, OD700, 18 h (AID 1157). The conditions noted are these: P. falciparum Indochina infected erythrocytes, osmotic lysis OD700, 18 h; higher = more signal, called active from +8 up or from −8 down.
Test [17] can be described thus: modulators of S6 phosphorylation in cells, primary screen, cell-based, A549, cytoblot, luminescence, serum-stimulated (AID 1158).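 Also: serum-stimulated A549 lung adenocarcinoma cells; signal is phosphorylated S6 detected by cytoblot immunostaining with HRP secondary.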 The note with it: A549 phospho-S6 cytoblot, 5 h, higher = more signal.
Test [18] deals with NADPH oxidase 2 (Homo sapiens) (UniProt P04839). Description: NOX2-dependent H2O2 signal modulators, primary screen, NOX inhibitor project, cell-based, HEK293-NOX2, PMA-stimulated, Amplex Red fluorescence (AID 1159). Also: test concentration not given here. The note with it: 45 min, higher = more signal, called active from +8 up or from −8 down.
Chain of NADPH oxidase 2 (Homo sapiens) (P04839 whole entry, looked up): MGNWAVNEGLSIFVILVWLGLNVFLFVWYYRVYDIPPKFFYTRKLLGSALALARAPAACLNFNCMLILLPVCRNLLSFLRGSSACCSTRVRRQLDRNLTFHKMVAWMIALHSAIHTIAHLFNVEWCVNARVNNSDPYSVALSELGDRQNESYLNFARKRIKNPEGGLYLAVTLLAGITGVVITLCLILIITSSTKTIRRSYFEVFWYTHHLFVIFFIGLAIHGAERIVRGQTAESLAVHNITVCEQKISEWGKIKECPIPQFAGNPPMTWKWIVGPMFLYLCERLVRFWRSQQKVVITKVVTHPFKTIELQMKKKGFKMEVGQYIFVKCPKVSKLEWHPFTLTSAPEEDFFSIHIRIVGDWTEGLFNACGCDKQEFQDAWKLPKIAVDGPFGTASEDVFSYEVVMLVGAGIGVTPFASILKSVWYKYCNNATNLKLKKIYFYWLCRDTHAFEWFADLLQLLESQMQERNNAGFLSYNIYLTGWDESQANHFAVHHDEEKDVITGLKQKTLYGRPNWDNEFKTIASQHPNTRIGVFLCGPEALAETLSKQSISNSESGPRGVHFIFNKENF
For test [19], the target named is NADPH oxidase 4 (Homo sapiens) (UniProt Q9NPH5). Briefly: NOX4-dependent H2O2 signal modulators, primary screen, NOX inhibitor project, cell-based, HEK293-NOX4, tetracycline-induced, Amplex Red fluorescence (AID 1160). The note with it: 45 min, higher = more signal, called active from +8 up or from −8 down.
Chain of NADPH oxidase 4 (Homo sapiens) (Q9NPH5 whole entry, looked up): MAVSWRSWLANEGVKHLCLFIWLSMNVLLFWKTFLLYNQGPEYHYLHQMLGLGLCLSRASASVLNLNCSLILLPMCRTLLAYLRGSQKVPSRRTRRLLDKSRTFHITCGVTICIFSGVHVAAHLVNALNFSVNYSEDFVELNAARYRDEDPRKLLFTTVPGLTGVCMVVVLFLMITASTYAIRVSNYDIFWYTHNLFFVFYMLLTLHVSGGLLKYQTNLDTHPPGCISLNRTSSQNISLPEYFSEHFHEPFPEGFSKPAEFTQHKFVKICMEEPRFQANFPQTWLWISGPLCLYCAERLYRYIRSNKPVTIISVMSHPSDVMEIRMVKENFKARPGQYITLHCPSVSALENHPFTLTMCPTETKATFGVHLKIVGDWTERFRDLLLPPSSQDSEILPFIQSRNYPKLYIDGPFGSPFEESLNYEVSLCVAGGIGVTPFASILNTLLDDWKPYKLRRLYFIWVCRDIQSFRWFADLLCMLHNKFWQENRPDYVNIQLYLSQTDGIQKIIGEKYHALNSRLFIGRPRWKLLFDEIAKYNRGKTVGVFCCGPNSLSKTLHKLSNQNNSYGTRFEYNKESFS
The target in test [20] is NADPH oxidase 5 (Homo sapiens) (UniProt Q96PH1). Description: NOX5-dependent H2O2 signal modulators, primary screen, NOX inhibitor project, cell-based, HEK293-NOX5, Amplex Red fluorescence (AID 1161). The note with it: HEK293-NOX5, ionomycin, 45 min, higher = more signal.
Chain of NADPH oxidase 5 (Homo sapiens) (Q96PH1 whole entry, looked up): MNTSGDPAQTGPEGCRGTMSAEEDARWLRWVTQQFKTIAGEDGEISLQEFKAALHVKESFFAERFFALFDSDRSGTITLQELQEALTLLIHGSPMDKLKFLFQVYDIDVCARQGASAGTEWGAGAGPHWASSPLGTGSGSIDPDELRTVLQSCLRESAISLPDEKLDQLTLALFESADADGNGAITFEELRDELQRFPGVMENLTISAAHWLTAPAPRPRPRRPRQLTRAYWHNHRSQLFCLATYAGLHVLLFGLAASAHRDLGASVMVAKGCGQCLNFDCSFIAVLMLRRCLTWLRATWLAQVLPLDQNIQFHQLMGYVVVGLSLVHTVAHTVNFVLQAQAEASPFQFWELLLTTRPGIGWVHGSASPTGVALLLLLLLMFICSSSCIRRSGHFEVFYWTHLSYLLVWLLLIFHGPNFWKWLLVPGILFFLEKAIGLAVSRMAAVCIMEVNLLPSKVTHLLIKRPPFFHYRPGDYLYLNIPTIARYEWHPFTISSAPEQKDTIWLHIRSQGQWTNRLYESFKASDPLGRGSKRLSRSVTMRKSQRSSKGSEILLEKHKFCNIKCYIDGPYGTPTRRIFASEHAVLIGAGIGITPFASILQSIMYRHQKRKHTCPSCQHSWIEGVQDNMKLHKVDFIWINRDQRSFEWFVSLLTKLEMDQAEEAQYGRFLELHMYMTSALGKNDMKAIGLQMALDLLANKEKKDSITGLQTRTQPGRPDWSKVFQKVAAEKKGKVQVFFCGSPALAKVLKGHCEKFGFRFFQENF

Chain of Streptavidin (Streptomyces avidinii) (P22629 whole entry, looked up): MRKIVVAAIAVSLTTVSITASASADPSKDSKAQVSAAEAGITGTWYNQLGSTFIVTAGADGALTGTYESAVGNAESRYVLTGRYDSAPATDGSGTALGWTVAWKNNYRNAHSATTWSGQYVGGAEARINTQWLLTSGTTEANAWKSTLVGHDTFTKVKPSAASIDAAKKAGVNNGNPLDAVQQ

As for `O=C1OC[C@@H](c2ccccc2)n2cc(/C=C/c3ccccc3)cc21`, the composite z-score is 0.044 in [1]; 0.723 in test [6]; -0.0933 in test [7]; -1.43 with Torsin-1A (Homo sapiens) [8]; -0.565 with Torsin-1A (Homo sapiens) [9]; 0.319 in [10]. Moreover, in test [12], the composite z-score was -0.0868. In addition, the z-score is -4.14 (inactive) in [2]; 0.927 (inactive) in test [3]; 9.55 (active) in test [4]; -0.54 (inactive) in test [5]; 0.989 (inactive) in test [11]; 16.3 (active) in [13]. For the same compound, the z-score in [14] is 0.408 (inactive); in test [15] it was 2.6 (inactive); in [16], -1.8 (inactive); in test [17], 0.693; in test [18] it was 0.0419 (inactive); in test [19], 0.618 (inactive). This compound also yielded a z-score in test [20] of -0.408.

On to `C=CCNC(=O)[C@H]1[C@@H]2C(=O)O[C@@H](c3ccccc3)[C@@H](c3ccccc3)N2[C@@H](c2ccc(O)cc2)[C@]12C(=O)N(C(=O)OCCOC)c1ccc(C#Cc3ccc(OC)cc3)cc12`, for which the composite z-score in test [1] was 0.334; in test [6], 0.21; in test [7] it was 0.153; with Torsin-1A (Homo sapiens) [8], 0.0502; with Torsin-1A (Homo sapiens) [9] it was 0.651; in test [10], 1.21. Also, the composite z-score in test [12] worked out at 0.216. Also, the z-score in [2] is -2.17 (inactive); in test [3], 0.649 (inactive); in test [4] it was -0.195 (inactive); in test [5], 1.43 (inactive); in test [11], -0.983 (inactive); in test [13], 2.57 (inactive). Besides, the z-score in test [14] was 1.28 (inactive); in test [15] it was -0.829 (inactive); in test [16] it was 0.0195 (inactive); in [17], -0.376; in test [18], 1.62 (inactive); in test [19], 0.725 (inactive). Moreover, in test [20], the z-score came out at 1.13.

In the case of `O=C1C2C=CC(C(O)C3CCCCC3)N(Nc3ccccc3F)C2C(=O)N1c1ccccc1` (stereo not given), the composite z-score in [1] is 0.442; in test [6] it was 1.5; in test [7], 0.448; in the test with Torsin-1A (Homo sapiens) [8], 0.258; with Torsin-1A (Homo sapiens) [9] it was 1.12; in test [10] it was -0.324. Also, the composite z-score in test [12] amounted to 0.483. In addition, the z-score in test [2] was -2.88 (inactive); in [3] it was -0.469 (inactive); in [4] it was 0.826 (inactive); in test [5] it was -0.904 (inactive); in test [11], 0.128 (inactive); in test [13], 1.11 (inactive). In addition, the z-score was 0.304 (inactive) in [14]; 2.77 (inactive) in [15]; -0.743 (inactive) in [16]; 2.15 in test [17]; -2.64 (inactive) in test [18]; -4.15 (inactive) in test [19]. In addition, the z-score in [20] was -4.19.

Regarding `O=C1O[C@H](c2ccccc2)[C@H](c2ccccc2)N2[C@H]1[C@@H](C(=O)N1CCN(c3ncccn3)CC1)[C@]1(C(=O)Nc3ccc(C#CC4(O)CCCCCC4)cc31)[C@H]2c1ccc(O)cc1`, the composite z-score in test [1] is 0.675; in test [6] it was -0.0103; in [7], 0.096; with Torsin-1A (Homo sapiens) [8], 0.574; with Torsin-1A (Homo sapiens) [9] it was 0.0774; in [10] it was 1.93. Also, the composite z-score in [12] is 0.0903. Further, the z-score was -2.43 (inactive) in [2]; -0.759 (inactive) in test [3]; -0.258 (inactive) in test [4]; -0.296 (inactive) in test [5]; 2.51 (inactive) in [11]; 0.36 (inactive) in test [13]. Further, the z-score in test [14] was 0.88 (inactive); in test [15] it was 1.09 (inactive); in [16], 0.566 (inactive); in test [17], 1.37; in test [18] it was 1.24 (inactive); in [19], 0.663 (inactive). In test [20], this compound registered a z-score of 1.22.

Take `Cc1ccc(S(=O)(=O)N2[C@@H](c3ccccc3)C(C(=O)O)=CC[C@H]2c2ccc(F)cc2)cc1`: the composite z-score in test [1] amounted to 0.148; in test [6], 1.4; in [7], 0.0403; with Torsin-1A (Homo sapiens) [8], 1.33; with Torsin-1A (Homo sapiens) [9], 1.64; in [10] it was 0.193. Also, the composite z-score in [12] came out at 0.214. Moreover, the z-score is -1.85 (inactive) in test [2]; -0.8 (inactive) in test [3]; -0.676 (inactive) in test [4]; 0.398 (inactive) in test [5]; -0.232 (inactive) in test [11]; 2.05 (inactive) in test [13]. Further, the z-score in [14] was 0.706 (inactive); in [15] it was 1.1 (inactive); in test [16], 0.66 (inactive); in test [17], -0.0796; in test [18], 0.0361 (inactive); in [19], 0.605 (inactive). The compound also gave a z-score in [20] of 0.953.
